Assay results published in PubChem BioAssay (NCATS).
Records with an inconclusive call do not appear. The source made the active and inactive calls. Calls follow the shape of the dose curve; as a rule, active = well fitted curve in the direction sought with a large enough effect; inconclusive = small, poorly fitted or top-dose-only effect, or another doubt; inactive = no such curve, though single readings can be large; an effect the other way counts as inactive or inconclusive.

Tests used:
NIH3T3 = assay: qHTS assay to identify novel small-molecules to repurpose for Merkel cell carcinoma treatment (AID 1296009); conditions: MCC and control cell lines, CellTiter-Glo viability, 72 h; at 44.8 µM (top of the series) unless noted; also: nearly all actives have a fitted effect of over 60% in size
Summary of the method: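 Luminescence from CellTiter-Glo, read 10 min after addition at room temperature, reported viability following a 72 hr, 37 degree celsius treatment with NPC or MIPE compounds in titration; values normalized to plate controls.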

C33A = assay: Primary qHTS to identify gynecologic anti-cancer compounds using libraries of approved drugs and bioactive compounds (AID 1345084); conditions: Gynecologic cancer cell panel viability, ATPlite luminescence, 48 h; series mostly up to 57.5 µM; also: % is scaled to controls: 0 for no effect and ±100 for the full control effect; nearly all actives have a fitted effect of over 55% in size
Summary of the method: (§1)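 Cytotoxicity screen measuring ATP content by luciferase luminescence. Each compound is applied at five concentrations for 48 h at 37 C with 5% CO2.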

CAOV3 = assay: as above; conditions: Gynecologic cancer cell panel viability, ATPlite luminescence, 48 h; series mostly up to 57.5 µM
Summary of the method: as §1

CASKI = assay: as above; conditions: Gynecologic cancer cell panel viability, ATPlite luminescence, 48 h; series mostly up to 57.5 µM
Summary of the method: as §1

Es-2 = assay: as above; conditions: Gynecologic cancer cell panel viability, ATPlite luminescence, 48 h; series mostly up to 57.5 µM
Summary of the method: as §1

HeLa = assay: as above; conditions: Gynecologic cancer cell panel viability, ATPlite luminescence, 48 h; series mostly up to 57.5 µM
Summary of the method: as §1

Hek293T = assay: as above; conditions: Gynecologic cancer cell panel viability, ATPlite luminescence, 48 h, control line for the selectivity index; series mostly up to 57.5 µM
Summary of the method: as §1

JEG-3 = assay: as above; conditions: Gynecologic cancer cell panel viability, ATPlite luminescence, 48 h; series mostly up to 57.5 µM
Summary of the method: as §1

C=C1CC[C@H]2[C@@H](/C=C(\C)C(=O)[C@@]3(OC(C)=O)C[C@H](C)[C@H](OC(C)=O)[C@@H]3[C@H]1OC(C)=O)C2(C)C
inactive: outcome (NIH3T3) inactive [at 17.4 µM] | Potency (C33A) | Potency (CAOV3) | Potency (CASKI) | Potency (Es-2) | Potency (HeLa) | Potency (Hek293T) | Potency (JEG-3)

CC[C@H]1OC(=O)C[C@@H](O)[C@H](C)[C@@H](O[C@@H]2O[C@H](C)[C@@H](O)[C@H](N(C)C)[C@H]2O)[C@@H](CCN2C[C@H](C)C[C@H](C)C2)C[C@@H](C)C(=O)/C=C/C(C)=C/[C@@H]1CO[C@@H]1O[C@H](C)[C@@H](O)[C@@H](OC)[C@H]1OC
inactive: outcome (NIH3T3) | Potency (C33A) | Potency (CAOV3) | Potency (CASKI) | Potency (Es-2) | Potency (HeLa) | Potency (Hek293T) | Potency (JEG-3)

CCC[C@@H]1C[C@@H](C(=O)N[C@@H]([C@H]2O[C@H](SC)[C@H](O)[C@@H](O)[C@@H]2O)[C@@H](C)O)N(C)C1
inactive: outcome (NIH3T3) | Potency (C33A) | Potency (CAOV3) | Potency (CASKI) | Potency (Es-2) | Potency (HeLa) | Potency (Hek293T) | Potency (JEG-3)

C=C1C[C@]23C[C@H]1CC[C@H]2[C@@]12C=C[C@H](O)[C@@](C)(C(=O)O1)[C@H]2[C@@H]3C(=O)O
inactive: outcome (NIH3T3) | Potency (C33A) | Potency (CAOV3) | Potency (CASKI) | Potency (Es-2) | Potency (HeLa) | Potency (Hek293T) | Potency (JEG-3)

NCCOCCOCCNC(=O)Cc1ccc(Nc2nc(NCc3ccc(F)cc3)nc(NCC3CCCCC3)n2)cc1
inactive: outcome (NIH3T3) | Potency (C33A) | Potency (CAOV3) | Potency (CASKI) | Potency (Es-2) | Potency (HeLa) | Potency (Hek293T) | Potency (JEG-3)

CCC(=O)NS(=O)(=O)c1ccc(-c2c(-c3ccccc3)noc2C)cc1
inactive: outcome (NIH3T3) | Potency (C33A) | Potency (CAOV3) | Potency (CASKI) | Potency (Es-2) | Potency (HeLa) | Potency (Hek293T) | Potency (JEG-3)

C[C@@H]1O[C@@H](O[C@H]2[C@H](OC(C#N)c3ccc(O)cc3)O[C@H](CO)[C@@H](O)[C@@H]2O)[C@H](O)[C@H](O)[C@H]1O (stereo partly drawn)
inactive: outcome (NIH3T3) inactive [at 17.4 µM] | Potency (C33A) | Potency (CAOV3) | Potency (CASKI) | Potency (Es-2) | Potency (HeLa) | Potency (Hek293T) | Potency (JEG-3)

CCOC(=O)N1CCC(NCCNC(=O)c2ccccc2C)CC1
inactive: outcome (NIH3T3) | Potency (C33A) | Potency (CAOV3) | Potency (CASKI) | Potency (Es-2) | Potency (HeLa) | Potency (Hek293T) | Potency (JEG-3)

C[C@@H](Nc1cc(NS(=O)(=O)N2CCC2)nc(SCc2cccc(F)c2F)n1)[C@@H](O)CO
inactive: outcome (NIH3T3) | Potency (C33A) | Potency (CAOV3) | Potency (CASKI) | Potency (Es-2) | Potency (HeLa) | Potency (Hek293T) | Potency (JEG-3)

COc1ccc(C(O[C@@H]2O[C@H](CO)[C@@H](O)[C@H](O)[C@H]2O)C(CO)Oc2ccc(/C=C/CO)cc2OC)cc1O (stereo partly drawn)
inactive: outcome (NIH3T3) inactive [at 17.4 µM] | Potency (C33A) | Potency (CAOV3) | Potency (CASKI) | Potency (Es-2) | Potency (HeLa) | Potency (Hek293T) | Potency (JEG-3)

CC(C)=CCCC1(C)Oc2cc3c(c4c2C2C(O4)C(C)(O)CCC21)CN(C(CCC(=O)O)C(=O)O)C3=O (stereo not drawn)
inactive: outcome (NIH3T3) inactive [at 17.4 µM] | Potency (C33A) | Potency (CAOV3) | Potency (CASKI) | Potency (Es-2) | Potency (HeLa) | Potency (Hek293T) | Potency (JEG-3)

CNC(=O)c1ccc2cc([C@@]3(O)CCn4cncc43)ccc2c1
inactive: outcome (NIH3T3) | Potency (C33A) | Potency (CAOV3) | Potency (CASKI) | Potency (Es-2) | Potency (HeLa) | Potency (Hek293T) | Potency (JEG-3)

CC(C)CC1(C(=O)OCc2ccc(O[C@@H]3O[C@H](CO)[C@@H](O)[C@H](O)[C@H]3O)cc2)CC(=O)OC(C(=O)O)CC(=O)OCC2OC(O1)C(OC(=O)/C=C/c1ccc(O)cc1)C(O)C2O (stereo partly drawn)
inactive: outcome (NIH3T3) inactive [at 9.27 µM] | activity change, negative = cytotoxicity (C33A) -0.106% [at 11.6 µM] | activity change, negative = cytotoxicity (CAOV3) 1.66% [at 11.6 µM] | activity change, negative = cytotoxicity (CASKI) -1.89% [at 11.6 µM] | activity change, negative = cytotoxicity (Es-2) 11.3% [at 11.6 µM] | activity change, negative = cytotoxicity (HeLa) 0% [at 11.6 µM] | activity change, negative = cytotoxicity (Hek293T) 5.47% [at 11.6 µM] | activity change, negative = cytotoxicity (JEG-3) 1.44% [at 11.6 µM]

COc1cc(/C=C/C(=O)O[C@H]2[C@H](O)[C@@H](CO)O[C@@]2(CO)O[C@H]2O[C@H](COC(=O)c3ccc(O)cc3)[C@@H](O)[C@H](O)[C@H]2O)cc(OC)c1OC
inactive: outcome (NIH3T3) inactive [at 17.4 µM] | Potency (C33A) | Potency (CASKI) | Potency (Es-2) | Potency (HeLa) | Potency (Hek293T) | Potency (JEG-3)

C=C1CC[C@@H]2[C@](C)(CC[C@H](O)[C@@]2(C)CCC=C(C)C)[C@@H]1Cc1c[nH]c2ccccc12
inactive: outcome (NIH3T3) inactive [at 17.4 µM] | Potency (C33A) | Potency (CASKI) | Potency (Es-2) | Potency (HeLa) | Potency (Hek293T) | Potency (JEG-3)

CC(NC(=O)CC(=O)O)c1nc2ccccc2c(=O)[nH]1 (stereo not drawn)
inactive: outcome (NIH3T3) | Potency (C33A) | Potency (CAOV3) | Potency (CASKI) | Potency (Es-2) | Potency (HeLa) | Potency (Hek293T) | Potency (JEG-3)

O=C(O)C[C@H]1CCC(=O)[C@@H]1C/C=C\CCOC1OC(CO)C(O)C(O)C1O (stereo partly drawn)
inactive: outcome (NIH3T3) | Potency (C33A) | Potency (CASKI) | Potency (Es-2) | Potency (HeLa) | Potency (Hek293T) | Potency (JEG-3)

NCc1c[nH]c(=S)n1C1CCc2c(F)cc(F)cc2C1 (stereo not drawn)
inactive: outcome (NIH3T3) | Potency (C33A) | Potency (CAOV3) | Potency (CASKI) | Potency (Es-2) | Potency (HeLa) | Potency (Hek293T) | Potency (JEG-3)

CC[C@@H](c1ccc(F)c(F)c1)n1c(C(=O)OC)c(-c2ccno2)[nH]c1=S
inactive: outcome (NIH3T3) | Potency (C33A) | Potency (CAOV3) | Potency (HeLa) | Potency (Hek293T) | Potency (JEG-3)

C=C[C@@]1(C)CC(=O)C2[C@](C)(O1)[C@@H](OC(C)=O)[C@@H](O)[C@H]1C(C)(C)CCC[C@]21C (stereo partly drawn)
inactive: outcome (NIH3T3) inactive [at 9.27 µM] | activity change, negative = cytotoxicity (C33A) 11.6% [at 11.6 µM] | activity change, negative = cytotoxicity (CAOV3) 10.9% [at 11.6 µM] | activity change, negative = cytotoxicity (CASKI) -3.47% [at 11.6 µM] | activity change, negative = cytotoxicity (Es-2) 1.29% [at 11.6 µM] | activity change, negative = cytotoxicity (HeLa) 4.53% [at 11.6 µM] | activity change, negative = cytotoxicity (Hek293T) -0.239% [at 11.6 µM] | activity change, negative = cytotoxicity (JEG-3) 7.71% [at 11.6 µM]

COC(=O)C1(Cc2ccc(O)cc2)OC(=O)C(OC)=C1c1ccc(O)cc1 (stereo not drawn)
inactive: outcome (NIH3T3) | Potency (C33A) | Potency (CAOV3) | Potency (CASKI) | Potency (Es-2) | Potency (HeLa) | Potency (Hek293T) | Potency (JEG-3)

CCNC(=O)CCC/C=C\C[C@@H]1[C@@H](/C=C/C(O)CCc2ccccc2)[C@@H](O)C[C@@H]1O (stereo partly drawn)
inactive: outcome (NIH3T3) | Potency (C33A) | Potency (CAOV3) | Potency (CASKI) | Potency (Es-2) | Potency (HeLa) | Potency (Hek293T) | Potency (JEG-3)

CC(C)(OC1OC(CO)C(O)C(O)C1O)C1CCC(O)(CO)C2CC(O)C(C)(O)C2C1 (stereo not drawn)
inactive: outcome (NIH3T3) inactive [at 17.4 µM] | Potency (C33A) | Potency (CASKI) | Potency (Es-2) | Potency (HeLa) | Potency (Hek293T) | Potency (JEG-3)

COC(=O)C1=C[C@@H](O)[C@@H](O)[C@H](O[C@@H]2O[C@H](COC(=O)/C=C/c3ccccc3)[C@@H](O)[C@H](O)[C@H]2O)C1
inactive: outcome (NIH3T3) inactive [at 17.4 µM] | Potency (C33A) | Potency (CASKI) | Potency (Es-2) | Potency (HeLa) | Potency (Hek293T) | Potency (JEG-3)

CN(C)c1cccc(-c2c3c(=O)n(-c4ccccc4Cl)[nH]c3cc(=O)n2C)c1
inactive: outcome (NIH3T3) | Potency (C33A) | Potency (CASKI) | Potency (Es-2) | Potency (HeLa) | Potency (Hek293T) | Potency (JEG-3)

CC1=C2C3OC(=O)C(C)C3(O)CCC2(C)CCC1=O (stereo not drawn)
inactive: outcome (NIH3T3) | Potency (C33A) | Potency (CAOV3) | Potency (CASKI) | Potency (Es-2) | Potency (HeLa) | Potency (Hek293T) | Potency (JEG-3)

CC1CCC2(C(=O)OC3OC(CO)C(O)C(O)C3O)CCC3(C)C(=CCC4C5(C)CC(O)C(O)C(C)(C(=O)O)C5CCC43C)C2C1(C)O (stereo not drawn)
inactive: outcome (NIH3T3) inactive [at 17.4 µM] | Potency (C33A) | Potency (CAOV3) | Potency (CASKI) | Potency (Es-2) | Potency (HeLa) | Potency (Hek293T) | Potency (JEG-3)
